# D1 agonist: human D1 receptor agonism; P21728; HEK293 T-REx D1 cells, calcium flux, agonist mode; activation, % at 2 µM; 1% of 360,000 active; AID 504660; in the data active = activation above about 30%; also: 0% is about no effect
#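 Agonism was scored from calcium flux recorded over 180 s (1 read/s) after pintool compound addition, following a 10-cycle baseline. Cells were inducible force-coupled HEK293 TREx D1, plated overnight at 30 C and loaded with no-wash calcium dye.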
# D3 ag: agonists of human D3 dopamine receptor | P35462 | D3R DiscoveRx beta-arrestin cells, luminescence, 90 min | max activation, % | 0.58% of 410,000 active; in the data active = max activation above about 30%; also: 0% is about no effect
# Target sequence (P35462 whole entry, looked up): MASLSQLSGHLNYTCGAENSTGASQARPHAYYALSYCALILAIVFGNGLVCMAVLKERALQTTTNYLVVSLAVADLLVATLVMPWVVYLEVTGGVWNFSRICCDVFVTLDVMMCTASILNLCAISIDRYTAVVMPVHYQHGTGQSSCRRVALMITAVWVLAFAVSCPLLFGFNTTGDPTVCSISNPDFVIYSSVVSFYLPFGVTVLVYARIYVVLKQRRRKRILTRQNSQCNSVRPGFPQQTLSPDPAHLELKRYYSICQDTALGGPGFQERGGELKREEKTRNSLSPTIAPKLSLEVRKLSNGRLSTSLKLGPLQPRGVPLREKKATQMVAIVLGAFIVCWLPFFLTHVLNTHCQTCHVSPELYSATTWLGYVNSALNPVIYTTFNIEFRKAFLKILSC
#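 Agonist-mode cell screen: cells plated at 1500/well and incubated overnight at 37 °C, then exposed to library compounds for 90 min at 37 °C. Detection reagent was added for 30–60 min at room temperature, and luminescence was read.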
# D1 antag: antagonists of human D1 dopamine receptor; P21728; HEK293 TREx D1 cells, calcium flux, dopamine EC80; stronger effect = lower value; activity change, negative = inhibition, % at 10 µM; 3.2% of 360,000 active; in the data active = activity change below about -30%; also: % is scaled to controls: 0 for no effect and ±100 for the full control effect
#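 Tetracycline-induced HEK293 T-REx cells with force-coupled D1 receptor were loaded with a no-wash calcium dye. Compound was added after a 10 s baseline and read kinetically for 180 s; EC80 dopamine was then added and calcium flux followed another 180 s.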
# D1 PAM: enhances dopamine response at the human D1 receptor. HEK293 TREx D1 cells, calcium flux, dopamine EC20 potentiation. potentiation, % at 10 µM. P21728. 0.036% of 360,000 active. AID 504651; in the data active = potentiation above about 30%; also: 0% is about no effect
# DRD3 antagonist: antagonists of human D3 dopamine receptor | max response, negative = inhibition, % | P35462 | D3R cells, DiscoveRx beta-arrestin luminescence, antagonist mode; stronger effect = lower value | 2.5% of 360,000 active; in the data active = max response below about -50%; inconclusive = no clear call, values can overlap the other calls; also: % is scaled to controls: 0 for no effect and ±100 for the full control effect
#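 Cells plated overnight at 1500 cells/well, then exposed to library compounds with dopamine controls for 90 minutes at 37 degrees C. DiscoveRx reagent added for 30–60 minutes at room temperature; luminescence read, quantitative HTS format.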
# * = called active by the depositor; ? = inconclusive; · = no result shown; ! = a repeat was not active. A selection: hits, their analogues and other compounds. The true share with any hit is near 6%.
SMILES,D1 agonist,D3 ag,D1 antag,D1 PAM,DRD3 antagonist
COc1ccc(CCC(=O)NCc2ccc3c(c2)CCN3C(=O)c2ccc(Cl)cc2)cc1,-0.7,-12.0,-34.9*,-1.1,·
Cc1ccc(-n2ncc3c(=O)[nH]c(SCC(=O)N4CCOCC4)nc32)cc1,1.0,-3.9,-8.9,-4.3,-16.0
Cc1ccc(C(=O)C(C)OC(=O)C2CCN(c3ccc(C(F)(F)F)cn3)CC2)cc1 (stereo not drawn),16.6,16.3,-16.8,-6.1,0.0
O=C(C1CCCN(Cc2ccccc2F)C1)N1CCCCC1 (stereo not drawn),0.9,-29.4,4.6,-2.0,-21.9
C/C(=N\N=C(N)N)c1ccc(Cl)cc1Cl,12.9,-5.4,-35.8*,-9.8,?
O=C(O)c1cc(S(=O)(=O)Nc2ccc(N3CCCCC3)cc2)ccc1Cl,1.3,3.3,-29.7,-3.8,-11.2
CC1CCN(CCCCOc2ccccc2-c2ccccc2)CC1,19.6,-37.8,-59.2*,-6.3,-99.4*
O=C(COc1ccc(CNC[C@H]2O[C@@H](n3ccc(=O)[nH]c3=O)[C@H](O)[C@@H]2O)cc1)Nc1ccccn1,·,6.8,·,·,8.3
CC1S/C(=N/N=C/c2ccco2)N(Cc2ccccc2)C1=O (stereo not drawn),4.8,-1.4,-40.4*,-7.3,-2.4
CCOc1ccccc1NC(=O)C1CCCN(c2ncnc3onc(-c4ccc(F)cc4)c23)C1 (stereo not drawn),0.6,2.1,3.3,-1.9,·
CC(=O)CC1(C)OC(N)=C(C#N)C1(C#N)C#N (stereo not drawn),0.0,-2.0,-30.4*,4.0,-8.4
Cc1ccccc1Nc1nn2c(=O)c3ccc(C(=O)NCc4ccccc4)cc3nc2s1,-0.6,-3.0,11.5,-5.3,·
Cc1cccc(Oc2ncnc3oc(-c4ccccc4)cc23)c1C,0.9,3.4,-81.3*,-10.7,43.5
C/C(=N\Nc1ccc(C(=O)O)cc1)c1ccc(Cl)s1,50.1*,-9.2,3.6,-0.1,-7.2
C=CCN(CC=C)Cc1cc(=O)oc2cc(OC)ccc12,·,3.2,·,·,0.0
CCN(CC)c1ccc(N=Nc2ccc(S(=O)(=O)N(C)C)cc2)c(S(=O)(=O)NCC[n+]2ccccc2)c1,·,8.7,·,·,·
Cc1cc2c(cc1C)-n1nnnc1C(N(Cc1ccccc1)Cc1ccccc1)C(=O)N2 (stereo not drawn),·,9.8,·,·,2.7
COc1ccc(Cl)cc1NC(=O)Cn1c(=O)n(-c2ccc(C)cc2)c(=O)c2ccc(C(=O)NCc3ccccc3Cl)cc21,0.9,4.5,-2.0,1.9,·
COc1ccc(C(=O)NC2CC2)cc1OC1CCN(Cc2ccc(NC(C)=O)cc2)CC1,0.9,14.2,-6.0,-4.8,1.1
O=C(Cc1ccccc1)Nc1ccc(NC(=O)Cc2ccccc2)c(Cl)c1,2.1,-0.3,-35.9*,-0.3,5.6
Cc1cc(S(=O)(=O)c2ccc(Cl)cc2)nc(S(=O)(=O)c2ccc(Cl)cc2)c1C#N,·,-16.6,·,·,-76.5*
C[C@H](CO)N1C[C@H](C)[C@H](CN(C)Cc2cccc(O)c2)OCc2ccccc2-c2c(n(C)c3ccccc23)C1=O,·,45.4*,·,·,24.1
Cc1cc(Cl)ccc1OCc1n[nH]c(=S)n1C1CCCCC1,5.9,-3.0,7.1,5.2,-63.6*
CN1N=C(C(=O)Nc2ccc3c(c2)CCC3)CCC1=O,1.2,-4.2,-32.2*,-3.3,14.0
Cc1oc(-c2ccccc2)cc1C(=O)NC1CCN(Cc2ccccc2)CC1,2.6,-45.9,-84.5*,-16.3,-81.9*
SMILES,D1 agonist,D3 ag,D1 antag,D1 PAM,DRD3 antagonist
COCCn1c(SCc2cnc(-c3ccccc3)s2)nnc1-c1ccncc1,-1.8,-4.7,4.7,5.7,5.7
N#CC1=C(N)C(C#N)(C#N)C(c2ccncc2)C2CN(C(=O)OCc3ccccc3)CC=C12 (stereo not drawn),-1.7,-14.1,-1.0,-7.9,-63.2*
CCC(=O)NC(c1cccc(C)c1)c1cc(Cl)c2cccnc2c1O (stereo not drawn),23.1,·,9.6,-2.6,·
CCC(C)(C)n1nnnc1CN(Cc1cccs1)Cc1cc2cc(OC)ccc2[nH]c1=O,1.7,3.6,0.9,-5.2,1.9
Cc1ccc(NC(=O)CCCSc2ccccc2)cc1S(=O)(=O)N1CCOCC1,3.6,-6.5,-40.3*,-15.0,7.4
CC12CC3CC(C1)CC(C(=O)NNC(=O)c1ccncc1)(C3)C2,·,5.8,·,·,3.1
COc1cc(C(=O)Oc2ccccc2)ccc1OCc1c(C)noc1C,5.0,-0.5,-37.1*,-9.0,23.2
O=c1oc2cc(O)ccc2cc1S(=O)(=O)c1ccccc1,-0.4,34.7*,20.4,6.5,-6.8
c1ccc(CNc2c(-c3cccc(SC4CCCCC4)c3)nc3ccccn23)cc1,·,43.1*,·,·,89.9
COc1cc(NC(=O)N(Cc2ccco2)C2CCN(C(C)=O)CC2)cc(OC)c1OC,2.1,-21.3,-3.4,-3.6,·
CN1CC=C2C(C#N)=C(N)C(C#N)(C#N)C(CCc3ccccc3)C2C1 (stereo not drawn),8.1,-3.2,-61.8*,-8.8,-21.6
CCOc1ccc(-c2nc(Cn3c(=O)cc(-c4ccccc4)c4c(C)nn(C)c43)c(C)o2)cc1OC,-0.4,-13.3,1.3,-5.9,·
Cc1ccc(-n2nc(C)c3c(C(=O)NCc4ccccc4)cc(C4CC4)nc32)cc1,3.8,3.1,17.9,-2.5,·
Cc1ccc2nc(NCCc3ccc(Cl)cc3)c3nncn3c2c1,1.9,-0.9,-61.5*!,-4.5,-22.8
CCN1CCN(C(=O)c2c(C)nn(-c3ccc(F)cc3)c2-n2cccc2)CC1,1.3,-13.7,-10.6,-1.1,·
CCOc1ccc(OCCC(=O)N(CC)CC(=O)Nc2ccccc2OC)cc1,·,31.0*,·,·,0.7
CCN(CC)c1ccc(/C=C(\C#N)C(N)=O)cc1,14.1,4.6,7.8,-1.9,-4.7
CSc1ccc(C2c3c(oc4cc(C)cc(C)c4c3=O)C(=O)N2CCO)cc1 (stereo not drawn),0.0,-2.4,-46.4*,-0.8,·
O=C1N=c2ccccc2=C1c1c(O)n(-c2cccc(F)c2)[nH]c1=O,0.3,-10.7,4.5,-4.1,?
O=C(NCCCN1CCCC1)Nc1ccc(F)cc1,3.4,3.9,-14.3,-5.8,1.4
O=C1C2CCCN2C(=O)N1CCCCN1CCN(c2ccccc2)CC1 (stereo not drawn),5.3,29.6,-23.8,-8.3,-23.5
Cc1ccc(S(=O)(=O)N2CCN(C(=O)COC(=O)/C=C/c3ccc(F)cc3)CC2)c(C)c1,7.0,12.9,-37.6*,-2.4,-4.6
COc1cccc(C(=O)Oc2c(CN3CCOCC3)cc(Cl)c3cccnc23)c1,-1.3,-22.8,1.6,3.6,-7.7
CN1CCc2c(sc3c2C(=O)NC(c2ccc(-c4ccc(Cl)cc4)o2)N3)C1 (stereo not drawn),7.5,-25.0,9.2,-3.2,-80.5*
CCCNC(=S)Nc1ccc(Oc2ccccc2)cc1,5.3,9.0,-29.8,-3.3,-17.6
O=C(CN1C(=O)C2CCCCC2C1=O)Nc1nc(-c2ccc(F)cc2)cs1 (stereo not drawn),2.1,3.0,-2.6,-4.8,7.5
O=C(NCC(c1ccco1)N1CCN(c2ccccc2F)CC1)C(=O)NC1CCCCC1 (stereo not drawn),0.3,54.2*,21.7,-5.5,4.0
CC1([N+](=O)[O-])COC2(OC1)C(=O)Nc1ccccc12 (stereo not drawn),1.8,-10.8,-7.7,-4.3,0.3
O=C(NCCc1ccc(O)c(O)c1)C1COc2ccccc2O1 (stereo not drawn),6.5,92.1*,1.3,·,12.6

# Screens from PubChem BioAssay.
